# Assay results: PMC3218832
# What was measured:
# Test in all cases: protein binding microarray; high values mean tight binding
# Settings in all cases: dsDNA, one strand shown
# RELARELA (p65 homodimer) = RELARELA (p65 homodimer) (Homo sapiens, UniProt Q04206 1-307)
# p50p50 homodimer = p50p50 homodimer (Homo sapiens, UniProt P19838 7-356)
# p52p52 homodimer = molecular target: T1, p52p52 homodimer (Homo sapiens, UniProt Q00653 4-332)
# T1 sequence: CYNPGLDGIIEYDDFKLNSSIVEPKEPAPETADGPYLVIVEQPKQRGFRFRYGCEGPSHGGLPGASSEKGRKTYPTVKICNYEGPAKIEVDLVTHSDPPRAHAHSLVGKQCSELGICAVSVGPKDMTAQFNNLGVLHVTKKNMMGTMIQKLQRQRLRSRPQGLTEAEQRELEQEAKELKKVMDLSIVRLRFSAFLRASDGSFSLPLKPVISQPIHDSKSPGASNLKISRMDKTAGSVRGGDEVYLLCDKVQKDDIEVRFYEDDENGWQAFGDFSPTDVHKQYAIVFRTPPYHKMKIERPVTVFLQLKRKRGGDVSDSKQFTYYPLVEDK
# [1] = molecular target: RELA (p65) subunit of heterodimer;p50 subunit (Homo sapiens;Homo sapiens, UniProt Q04206;P19838 1-307;7-356)
# RELA (p65) subunit of heterodimer;p50 subunit, sequence (Q04206 1-307, chain 1 of 2): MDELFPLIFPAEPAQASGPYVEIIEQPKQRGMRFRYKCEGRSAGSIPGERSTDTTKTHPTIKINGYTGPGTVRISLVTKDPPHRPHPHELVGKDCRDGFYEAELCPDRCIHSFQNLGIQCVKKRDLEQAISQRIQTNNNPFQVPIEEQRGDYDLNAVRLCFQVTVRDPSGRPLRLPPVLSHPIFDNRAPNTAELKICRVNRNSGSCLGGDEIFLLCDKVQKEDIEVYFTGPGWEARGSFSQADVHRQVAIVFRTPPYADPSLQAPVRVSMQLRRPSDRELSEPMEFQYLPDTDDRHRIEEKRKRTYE
# RELA (p65) subunit of heterodimer;p50 subunit, sequence (P19838 7-356, chain 2 of 2): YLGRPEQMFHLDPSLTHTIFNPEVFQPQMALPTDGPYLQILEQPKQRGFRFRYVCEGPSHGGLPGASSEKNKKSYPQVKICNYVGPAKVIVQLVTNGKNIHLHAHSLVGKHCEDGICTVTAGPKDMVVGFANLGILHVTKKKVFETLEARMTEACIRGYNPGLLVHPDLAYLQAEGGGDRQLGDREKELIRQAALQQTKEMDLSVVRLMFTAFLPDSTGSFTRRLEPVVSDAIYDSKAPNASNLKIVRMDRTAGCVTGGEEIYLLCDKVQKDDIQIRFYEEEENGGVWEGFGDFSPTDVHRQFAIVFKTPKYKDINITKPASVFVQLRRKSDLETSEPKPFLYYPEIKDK
# [2] = molecular target: RELA (p65) subunit of heterodimer;p52 subunit (Homo sapiens;Homo sapiens, UniProt Q04206;Q00653 1-307;4-332)
# RELB subunit;p50 subunit = RELB subunit;p50 subunit (Homo sapiens;Homo sapiens, UniProt Q01201;P19838 120-401;7-356)
# RELB subunit;p52 subunit = molecular target: T2, RELB subunit;p52 subunit (Homo sapiens;Homo sapiens, UniProt Q01201;Q00653 120-401;4-332)
# T2 sequence 1: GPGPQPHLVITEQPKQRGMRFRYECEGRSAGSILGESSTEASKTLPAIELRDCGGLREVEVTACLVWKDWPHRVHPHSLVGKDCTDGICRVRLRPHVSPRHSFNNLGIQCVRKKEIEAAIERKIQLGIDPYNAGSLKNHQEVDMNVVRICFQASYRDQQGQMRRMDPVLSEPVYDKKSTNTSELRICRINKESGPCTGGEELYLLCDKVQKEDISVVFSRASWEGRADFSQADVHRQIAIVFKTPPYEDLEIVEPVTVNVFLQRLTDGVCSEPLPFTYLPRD
# T2 sequence 2: T1 sequence
# [3] = molecular target: C-Rel subunit;p50 subunit (Homo sapiens;Homo sapiens, UniProt Q04864;P19838 1-285;7-356)
# [4] = molecular target: T3, C-Rel subunit;p52 subunit (Homo sapiens;Homo sapiens, UniProt Q04864;Q00653 1-285;4-332)
# T3 sequence 1: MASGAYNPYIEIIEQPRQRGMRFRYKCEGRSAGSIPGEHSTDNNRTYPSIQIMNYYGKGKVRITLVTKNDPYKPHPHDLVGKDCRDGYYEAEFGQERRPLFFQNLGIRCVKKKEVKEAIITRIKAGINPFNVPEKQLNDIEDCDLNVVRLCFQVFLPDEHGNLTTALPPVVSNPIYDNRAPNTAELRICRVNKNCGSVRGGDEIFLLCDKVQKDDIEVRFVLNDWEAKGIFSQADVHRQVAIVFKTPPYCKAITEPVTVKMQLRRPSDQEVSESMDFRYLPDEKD
# T3 sequence 2: T1 sequence
# p50p50 homodimer, sequence (P19838 7-356): as the sequence (P19838 7-356, chain 2 of 2) above
# RELARELA (p65 homodimer), sequence (Q04206 1-307): as the sequence (Q04206 1-307, chain 1 of 2) above
Sequence,binding signal (RELARELA (p65 homodimer)) [z-score],binding signal (p50p50 homodimer) [z-score],binding signal (p52p52 homodimer) [z-score],binding signal [1] [z-score],binding signal [2] [z-score],binding signal (RELB subunit;p50 subunit) [z-score],binding signal (RELB subunit;p52 subunit) [z-score],binding signal [3] [z-score],binding signal [4] [z-score]
CAAGATTCCCT,0.527,1.13,0.975,0.96,0.948,1.02,1.01,1.06,0.715
GAGTGGATCCT,-0.466,-1.11,-0.663,-0.846,-1,-1.04,-0.919,-1.49,-0.92
AAGTGTATCCC,-0.0644,-0.719,-0.379,-0.553,-0.504,-0.584,-0.4,-0.695,-0.382
CGAAGTTCCCT,0.618,0.819,0.347,0.834,0.752,0.603,0.672,0.425,0.379
GGGGTGTTCCT,1.06,0.337,0.617,0.455,0.487,0.00295,0.472,0.537,0.791
CGAGTCCCCCT,-0.0442,1.47,1.11,1.66,1.39,1.68,2.08,1.47,1.15
GAAGGAGTCCT,-0.288,-1.55,-0.648,-0.892,-0.934,-0.985,-0.808,-1.08,-0.746
CGGGGTTCCCC,2.62,0.899,3.05,2.3,2.64,1.93,2.28,2.2,3.29
GGAATTACCCC,2.91,0.961,1.76,1.92,2.08,1.18,1.85,1.44,2.35
GAGGAGCCCCC,-0.939,1.04,0.368,0.44,0.25,0.656,0.61,0.625,0.222
CAAGTATTCCT,-0.0829,-1.19,-0.607,-0.839,-0.737,-0.975,-0.645,-0.507,-0.822
AAGTGGCCCCC,-0.634,0.242,-0.0278,-0.101,0.0039,0.173,0.29,0.101,0.0509
AAGGGGGCCCC,-0.0322,0.728,0.786,0.441,0.981,0.694,1.04,0.532,0.709
AAGAGGTTCCT,0.0133,-1.79,-0.462,-0.943,-0.822,-0.701,-0.585,-1.22,-0.637
GAATGATCCCC,-0.194,0.816,0.548,0.936,0.697,0.943,0.595,0.665,0.409
CGAGACGTCCT,-0.768,-1.33,-0.73,-1.16,-0.933,-1.07,-0.949,-1.55,-0.864
CGGTATGTCCT,0.15,-0.81,-0.37,-0.663,-0.702,-0.895,-0.675,-0.815,-0.489
AAGGTCCTCCT,-0.719,-0.992,-0.49,-0.86,-0.773,-0.932,-0.687,-1.16,-0.643
AAATTACTCCC,0.447,0.204,-0.0753,0.132,-0.25,0.146,-0.105,0.213,-0.11
CGGTGTACCCT,-0.287,-0.0219,0.0503,-0.317,-0.282,-0.0463,-0.155,-0.172,-0.317
GGGGTCGCCCC,0.508,0.472,2.74,1.36,2.18,1.44,1.61,0.866,1.5
GGGATGCCCCT,1.02,0.778,2.65,1.78,2.07,1.74,1.82,1.22,2.2
CAGGTACCCCT,-0.0502,0.353,0.356,0.304,0.796,0.548,1.06,0.193,0.274
GAGGGAGCCCT,-0.902,-0.904,-0.464,-0.859,-0.736,-0.793,-0.682,-1.28,-0.682
GGAGAAACCCT,0.379,-0.144,0.127,0.478,0.623,-0.35,0.176,0.255,0.637
GGAATCGTCCC,0.862,0.42,0.582,0.504,0.591,0.29,0.267,0.649,0.392
GAGGGATTCCT,0.218,0.321,0.87,0.254,0.589,0.159,0.491,0.376,0.538
CAGTTACCCCC,0.379,1.11,0.638,0.953,0.838,1.01,1.4,1.01,0.788
GGAAGCACCCT,-0.312,0.509,0.257,0.415,0.261,-0.129,0.214,0.0298,0.224
CAGAGCACCCT,-0.924,-0.392,-0.306,-0.624,-0.75,-0.474,-0.444,-1.15,-0.736
